Source: PubChem
This excerpt belongs to a sample that is enriched for hits.
ROC1-CUL1 inh: inhibitors of human ROC1-CUL1 ubiquitin ligase activity; 140,000 tested, 0.6% active; in vitro K48 di-Ub FRET, acceptor:donor ratio, 45 min; AID 1347404; inhibition, % at 10 µM; in the data active means inhibition above about 25%
Target sequence (P62877 whole entry, looked up): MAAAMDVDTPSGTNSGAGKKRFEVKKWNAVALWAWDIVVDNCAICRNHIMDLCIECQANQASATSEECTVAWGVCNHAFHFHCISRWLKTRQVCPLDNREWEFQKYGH
Target sequence (Q13616 whole entry, looked up): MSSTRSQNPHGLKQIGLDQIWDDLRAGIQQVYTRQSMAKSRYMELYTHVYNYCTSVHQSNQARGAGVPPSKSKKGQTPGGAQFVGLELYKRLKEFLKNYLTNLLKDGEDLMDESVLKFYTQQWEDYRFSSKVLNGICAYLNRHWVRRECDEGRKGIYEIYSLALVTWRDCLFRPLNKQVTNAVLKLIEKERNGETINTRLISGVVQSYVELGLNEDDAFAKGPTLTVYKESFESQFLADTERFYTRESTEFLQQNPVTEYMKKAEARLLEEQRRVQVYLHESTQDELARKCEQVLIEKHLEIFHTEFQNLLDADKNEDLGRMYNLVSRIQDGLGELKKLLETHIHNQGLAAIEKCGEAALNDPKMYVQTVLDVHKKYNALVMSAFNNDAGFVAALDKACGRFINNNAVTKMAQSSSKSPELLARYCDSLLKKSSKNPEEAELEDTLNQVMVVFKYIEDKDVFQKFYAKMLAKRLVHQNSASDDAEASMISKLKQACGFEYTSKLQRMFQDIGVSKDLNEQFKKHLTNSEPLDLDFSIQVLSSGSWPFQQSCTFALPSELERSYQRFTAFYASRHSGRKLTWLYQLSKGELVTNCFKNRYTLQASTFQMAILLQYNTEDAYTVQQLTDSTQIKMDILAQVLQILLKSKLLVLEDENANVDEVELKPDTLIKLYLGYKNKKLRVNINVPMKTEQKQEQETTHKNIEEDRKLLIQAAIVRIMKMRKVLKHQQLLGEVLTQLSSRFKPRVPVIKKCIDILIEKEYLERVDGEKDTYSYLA
Large screens that a line does not name were inactive.

C=CCNC(=S)Nc1cnccn1	none
COc1cccc(-c2n[nH]c3c2CN(C(=O)c2cc(C)n(C)n2)CC3)c1	none
Oc1ccc2ccccc2c1[C@@H]1CCC2=NCCCN21	none
N#CC1C(=N)Oc2cc(O)c(C=Nc3cc(C(F)(F)F)ccc3Cl)cc2C1c1ccco1 (stereo not given)	ROC1-CUL1 inh 85.2
O=C(/C=C/C(=O)c1ccccc1)c1ccccc1	ROC1-CUL1 inh 26.7
COc1ccc2c(c1)C(=O)Cc1ccccc1S2	none
CCCc1c(C(=O)Nc2cccc(C)c2C)nnn1-c1ccccc1	none
CC(C)Oc1c(-c2ccco2)c(=O)c1=O	ROC1-CUL1 inh 69
O=C(COc1ccc(Cl)cc1)N1CCC(n2c(C3CCCO3)nc3cc(C(F)(F)F)ccc32)CC1 (stereo not given)	none
Cc1ccc2c(c1)C(=O)/C(=C/c1cccs1)CO2	ROC1-CUL1 inh 73
O=c1[nH]cccc1I	ROC1-CUL1 inh 65.9
CCOC(=O)c1ccccc1NC(=O)/C=C/c1ccc(Br)cc1	none
O=C(/C=C/c1ccco1)Nc1cccc(NC(=O)c2ccc(Cl)cc2Cl)c1	none
C(=Nc1ccc2c(c1)ncn2-c1ccccc1)c1nc2ccccc2n1Cc1ccccc1	none
Cc1nc2c(c(C)c1CCC(=O)N1CCN(c3ccccc3)CC1)c(=O)n(C)c(=O)n2C	none
CC(C)Oc1c(-c2ccc(F)cc2)c(=O)c1=O	none
Cc1ccccc1C(=O)N1CCN(c2ccc(NC(=O)c3ccccc3Br)cc2)CC1	none
COc1ccc(N=CC2C(=O)Oc3ccccc3C2=O)cc1 (stereo not given)	none
COc1cc(NC(=O)Cn2cnc3sc(C)c(S(=O)(=O)N4CCC(C)CC4)c3c2=O)cc(OC)c1OC	none
O=C(CCC1CCN(Cc2ccc(CO)o2)CC1)Nc1ccccc1	none
CCC(C)N1C(=O)S/C(=C/c2ccccc2Br)C1=O (stereo not given)	none
COc1ccc([C@@H](C)NCc2c(C(=O)N3CCOCC3)nc3ccccn23)cc1	none
CCOC(=O)Nc1ccc(Br)cc1F	none
O=C1/C(=C/c2ccccc2OCc2ccccc2Cl)C(c2ccccc2)=NN1c1ccc([N+](=O)[O-])cc1	none
N#Cc1nc(N2CCOCC2)nc(N2CCOCC2)n1	none
CC1=C(C(=O)NCc2cccc(Cl)c2)C2(CCCCCC2)OC1=O	none
CCCc1c(C(=O)N2CCOCC2)nnn1-c1ccc(OC)cc1	none
Cc1ccccc1NC(=O)CN1C(=O)S/C(=C/c2ccccc2)C1=O	none
CN1C(=O)C(c2cccc(Cl)c2)C(=O)c2ccccc21 (stereo not given)	none
CC1(C)NC(=O)c2ccccc2O1	none
Cc1cccc(OCCCOc2ccccc2/C=C2\C(=O)NN(c3ccccc3)C2=O)c1	ROC1-CUL1 inh 32.2
O=C(c1ccccc1)c1cc(Cl)ccc1N=Cc1ccc([N+](=O)[O-])s1	none
O=C(NCCC1=CCCCC1)c1ccccc1Cl	none
COc1ccc(CCNC2CCN(c3ccc(C(=O)NCCN4CCOCC4)cc3)CC2)c(OC)c1	none
Cn1c(NCc2ccccc2F)nc2ccccc21	none
CCOc1ccc(S(=O)(=O)Nc2cc(SCC(=O)O)c(O)c3ccccc23)cc1	ROC1-CUL1 inh 43
O=C(CSc1nc2ccccc2nc1SCC(=O)c1ccccc1)c1ccccc1	none
CN=C1CC=CC=C(C(=O)/C=C/c2cccc(C(F)(F)F)c2)C1=O	ROC1-CUL1 inh 80.7
COCCCNC(=O)CSc1nc(-c2ccc(OC)cc2)[nH]c1-c1ccc(OC)cc1	none
c1ccc(CCNC2CCCc3c2[nH]c2ccccc32)cc1 (stereo not given)	none
COc1ccc2c(c1)-c1nc(NC(=O)c3ccccc3F)sc1CC2	none
C=CCN1C(=O)NC(=O)/C(=C\c2cc(Br)ccc2OCc2ccc(Cl)cc2Cl)C1=O	ROC1-CUL1 inh 101
NC(=O)c1c(SCC(=O)c2ccccc2)sc(C(=O)c2ccccc2)c1N	ROC1-CUL1 inh 31.1
COc1ccccc1NC(=O)N1CCCc2cc(C)ccc21	none
CCCc1cc(C(=O)NCC2CCCO2)cs1 (stereo not given)	none
CCN=C1CC=C(Br)C=C(C(=O)/C=C/c2ccc(Br)cc2)C1=O	ROC1-CUL1 inh 94
CCCCNC(=O)c1nnn(-c2cccc(Cl)c2C)c1C	none
Nc1ccc2cccc(C(=O)O)c2n1	ROC1-CUL1 inh 69.9
COc1ccc(Cl)cc1NC(=O)c1c(NCc2ccc(C)o2)sc2c1CCCCC2	ROC1-CUL1 inh 26
O=C1NC(=S)N(c2ccc(Br)cc2)C(=O)/C1=C/c1ccc(F)cc1	none
Cc1cc(C(=O)NCCC2=CCCCC2)ccc1NS(C)(=O)=O	none
Cc1cc(C)cc(-n2c(C)c(C)n3c4c(=O)n(C)c(=O)n(C)c4nc23)c1	none
CCN=C1CC=C(Br)C=C(C(=O)/C=C/c2ccc(Cl)cc2)C1=O	none
COc1ccc(OC)c(NC(=O)c2c(NCc3ccc(OC)c(OC)c3)sc3c2CCC3)c1	none
CCCc1[nH]nc2c1C(c1ccc(C)o1)C(C#N)C(=N)O2 (stereo not given)	none
CC(C)c1ccc(/C=C/c2nc(N)[nH]c(=O)c2[N+](=O)[O-])cc1	none
OCc1ccc(C#Cc2ccccc2)o1	ROC1-CUL1 inh 80.9
Cc1ccc(-n2c(-c3ccncc3)n[nH]c2=S)cc1	none
COc1cccc([C@@H]2[C@H]3CN(C)CC=C3C(C#N)C(=N)C2(C#N)C#N)c1OC (stereo not given in full)	none
CC(=O)ONc1ccc(C(C)(C)C)cc1Br	none
N#Cc1c(N)[n+]([O-])c2cc(NCCO)c(F)cc2[n+]1[O-]	ROC1-CUL1 inh 28
Cc1cc(/C=C2\C(=O)N(C)C(=S)N(c3ccccc3)C2=O)c(C)n1-c1cccc(C(=O)O)c1	ROC1-CUL1 inh 28
O=C(Nc1ccc2nc(SCC(=O)N3CCOCC3)sc2c1)c1cccc(Cl)c1	ROC1-CUL1 inh 58
O=C(/C=C/c1c(Cl)cccc1Cl)Nc1ncccn1	none
CCc1c([O-])[n+](-c2ccccc2)c(-c2ccccc2)n(-c2ccccc2)c1=O	none
O=C(NCCC1=CCCCC1)c1cc(-c2ccco2)nc2ccccc12	ROC1-CUL1 inh 42
C[N+]1(C)CCC(C2c3ccccc3CSc3sccc32)CC1 (stereo not given)	none
COc1ccc(Br)cc1/C=C/C(=O)c1ccc(OS(C)(=O)=O)cc1	none
O=C1N=C(Cc2ccc(-c3ccccc3)o2)C(=O)N1Cc1ccc(Cl)cc1	none
O=C(Nc1ccc2nc(SCC(=O)N3CCCC3)sc2c1)c1cccc(Cl)c1	none
COc1ccc(C2(CC(=O)N3CCN(Cc4ccc(C)cc4)C(=O)C3)CC(=O)N(C3CC3)C2=O)cc1 (stereo not given)	none
Cc1cc(C)cc(NC(=O)CSc2nnc(-c3ccccc3)n2-c2ccccc2)c1	none
COc1ccc(CNC(=O)c2nn3c(C(F)(F)F)cc(-c4ccc(Br)cc4)nc3c2Br)cc1	none
Cc1cccc(C)c1NC(=O)CN1C(=O)S/C(=C\c2cccn2-c2cccc(C(=O)O)c2)C1=O	none
COCc1ccc(CNC2CCCc3nc(-c4ccccc4)ncc32)o1 (stereo not given)	none
O=C(NCc1ccco1)c1nn2c(C(F)(F)F)cc(-c3cc(Br)cs3)nc2c1Br	none
CCOc1cc(/C=C2\C(=O)NN(c3cccc(Cl)c3)C2=O)c(Br)c(Br)c1O	ROC1-CUL1 inh 62.2
CC(Oc1ccc(F)cc1)C(=O)N1CCN(c2ccc(F)cc2)CC1 (stereo not given)	none
CSc1nsc(SCSc2nnc(-c3ccccc3)o2)n1	none
COc1ccc(OCC(O)CN2CCC(O)CC2)c(CN(C)Cc2ncc(C)[nH]2)c1 (stereo not given)	none
C=CCN1C(=O)/C(=C/c2cc(Br)cc(OC)c2OC)C(=O)NC1=S	none
O=C(CN(Cc1ccc(Cl)cc1)S(=O)(=O)c1ccccc1)Nc1cccc(Br)c1	none
